Data as given in paper PMC12136788.
Where a chain is given by its changes, count along the chain named. Over roughly 24,000 sequences, “enrichment r” has its median near 0.99; the highest 2% begin near 3.7. The entries come from a sample that favours the highest values as a whole.

T1: UNK ZnF1-3 (human, UniProt Q9C0B0 31-174)
T1 sequence: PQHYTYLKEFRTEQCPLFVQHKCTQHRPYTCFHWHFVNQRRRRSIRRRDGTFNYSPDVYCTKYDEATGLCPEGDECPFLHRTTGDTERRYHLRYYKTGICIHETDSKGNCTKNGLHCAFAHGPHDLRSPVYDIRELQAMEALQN

B1: chr15:63448706:63448707:-_ENSG00000185088_ENST00000411926|hu_hu|FALSE|FALSE (ssRNA)
RNA: GGGAGUUCUACAGUCCGACGAUCUGAUCUUGUAGCAACCUGGACAUUUUACAUCCAUAAAGUAAGAAUUUGGACUUUGUACUAGGCGUUUCUUUUUAUGUUUUUUCUUUUCCUCUUCCAAGGACGGAUGUAGUAAAUCUCUAGCAACAGAGGAUUGAGCAUCA
B2: chr15:51674161:51674162:-_ENSMUSG00000022312_ENSMUST00000022925|mus_mus|motif|central (ssRNA)
RNA: GGGAGUUCUACAGUCCGACGAUCCUGAACAACCUCAGUGCCUUGUCCUUCUUCUUGAUAAUGUUUGAUUAUCUUUAAUACGGCCAGGCCGUCGAUCUGCACCUGCUUCACGGCCGAAUCUCCGGAGCCGCCUUUGCCUUUGCCCAACAGAGGAUUGAGCAUCA
B3: 109540647_109541272_703_CDS_ENSG00000076248_ENST00000242576|human|control|control (ssRNA)
RNA: GGGAGUUCUACAGUCCGACGAUCACGAACCGUGAGGACAGCGUUGAGAAGGAGAACACCUUGCUUGGCCCACCCAGAUAAAUCUCCAUGGCCAGGAUGAACAAAAUCCUCUAUGUCUGUAGACAACUCUUUAUAAAUGUUCUCCAACAGAGGAUUGAGCAUCA
B4: chr20:52835626:52835627:+_ENSG00000101132_ENST00000441080|hu_mus|FALSE|FALSE (ssRNA)
RNA: GGGAGUUCUACAGUCCGACGAUCUGCCUCGAGGUUUAUGUUGCUGCCAAAUUUCGCGUAUAGCUGCACCUUCAGGUCGGCUAACACCCGCUGGAUGGACGCCACUCUGGACUCUAAGGCAUCAAUCUCUUCUUGCAAAGUUUUCAACAGAGGAUUGAGCAUCA
B5: chr1:39494447:39494448:+_ENSG00000168653_ENST00000372967|hu_mus|hu_hu_hu_mus_False|48_48 (ssRNA)
RNA: GGGAGUUCUACAGUCCGACGAUCGCACCGAGCGGCGUUCUUAUAGGGCUGUUCUGCGCUUAGGAACAUAAAGUGCCGGUCCAGGCUAAGGCCGAACUUUUUCUGUAUGUCAAGGAAAGGCAUGGCUCUGCAGUGCCCUUGUCACAACAGAGGAUUGAGCAUCA
B6: chr2:131829505:131829506:-_ENSG00000152102_ENST00000409185|hu_mus|FALSE|FALSE (ssRNA)
RNA: GGGAGUUCUACAGUCCGACGAUCCGCUCCAGGGUACAUGUUAGGAGAAUAGGCAGGUGCUGCUGCAUAGCCCACAGGAAAACCAGCUGGAUAUCCAAUUCCUUUGGCAUUUGCAUAGGGAACGCCAGAAGACCCAGGGCUAUACAACAGAGGAUUGAGCAUCA
B7: chr2:121263671:121263672:+_ENSMUSG00000027248_ENSMUST00000028683|mus_mus|FALSE|FALSE (ssRNA)
RNA: GGGAGUUCUACAGUCCGACGAUCAAAACGACAGUAUAAAGGGGGCACAUUUAUUGUCACUGUUCCAAAUGUACAAAAAAAAUUAGAAAAUAACCCCCCAACUCAAUUCCCCCCACCCCCACAACAUUCUUCCCAACACAAAUACAACAGAGGAUUGAGCAUCA
B8: chr1:235506153:235506154:+_ENSG00000152904_ENST00000391855|hu_hu|FALSE|FALSE (ssRNA)
RNA: GGGAGUUCUACAGUCCGACGAUCCUACUCACCUAUUUACUGUUUCUGGAGAAUAACAAAUUUUUUAAAAGGUGGUAAGGCUAAAAGACAAAAAAAAGAUUAACUAAAAUAAGCUAUGAGGUCCAAUCAAGAAUGGCUUAACAUCAACAGAGGAUUGAGCAUCA
B9: chr1:120316058:120316059:+_ENSMUSG00000064302_ENSMUST00000049404|mus_mus|FALSE|FALSE (ssRNA)
RNA: GGGAGUUCUACAGUCCGACGAUCCACCAUGUGUGUCUGAAGAGCAGCUGGUAGGAUAUUAAAAGUCCAAUUUAAAUAACUAGUAGGCAAUAAAGGAGAGAGUGGCGGAGUGAUGAUCUACAACUGGGUCUGAAAUACUUCAUACAACAGAGGAUUGAGCAUCA
B10: chr10:123500321:123500322:-_ENSG00000107669_ENST00000369043|hu_mus|FALSE|FALSE (ssRNA)
RNA: GGGAGUUCUACAGUCCGACGAUCGAUAUGCUAAGAAACCACACAAAACUGGCAUUUGCAAAUGGAUAAAAAUAGGAUAGAUUGCUUGAAAGAAAACAUAAACAAUAAUUUUAUCUAAAUAAUUUUAAUUGAGUGACUAUAUUCCAACAGAGGAUUGAGCAUCA
B11: chr14:105707756:105707757:+_ENSMUSG00000053253_ENSMUST00000138283|mus_hu|motif|central (ssRNA)
RNA: GGGAGUUCUACAGUCCGACGAUCAUUUAUUUUUCUUAUAAAGGACAUUUGGUAUUCCCACAUUUUCUUAAAAUUUGUCCGGAAACAAAUUCUAUCUUUAACACUCACGUUUCUAAAUAUAUAUAUGUGUGUGUGUAUAUAUAUCAACAGAGGAUUGAGCAUCA
B12: chr10:62229464:62229465:-_ENSMUSG00000020074_ENSMUST00000020268|mus_mus|FALSE|FALSE (ssRNA)
RNA: GGGAGUUCUACAGUCCGACGAUCCAGUUGAAAUGGUCUUGACAAAGGGAAAGCAUCCACCCAUGUAAACUGAGCAUCAAAAAAGUCACUAGGAAUAUAUAAGUUCUGAUAACGGCGCCUUAGUUCCAUCAUGUCACAACUGGGCAACAGAGGAUUGAGCAUCA
B13: chr12:55960871:55960872:-_ENSMUSG00000062929_ENSMUST00000078124|mus_hu|FALSE|FALSE (ssRNA)
RNA: GGGAGUUCUACAGUCCGACGAUCUACUAAUGUUUAAGACUGCUAUUAUCAAUUCCUAUUCCAAUUCAAUUUGCAAAAUAUAUUCAGAAAUAGUAGGUGAAAUGACUGUUCCGAAACAUCAGAAGUAUCAUUAAACUUUUAAAGCAACAGAGGAUUGAGCAUCA
B14: chrX:71549762:71549763:+_ENSMUSG00000019087_ENSMUST00000019231|mus_mus|mus_mus_mus_hu_False|78_78 (ssRNA)
RNA: GGGAGUUCUACAGUCCGACGAUCAAACCCGUGUACUUCUUAUUGUUAGCACAACAUUCCCCCCCAACGAUAACGACAGCCAAGCAGGACAGACAGUUAAGUAGUACUUCCACACUCCCAAACUCAGGGAGCCCUAUAACCUUACAACAGAGGAUUGAGCAUCA
B15: chr1:58468927:58468928:-_ENSMUSG00000026034_ENSMUST00000148330|mus_mus|mus_mus_mus_hu_False|98_108 (ssRNA)
RNA: GGGAGUUCUACAGUCCGACGAUCAAUCUAUAAUUACUGAAAGAUGUACCUUAGCUAUGUACUUAAUGAACCAAAUUACCCAAACAAAAUAAACAUGGCAAUAUAAAAAUGUUAAGAAUUUACAAAGCUGUACAAAAUAACUUACAACAGAGGAUUGAGCAUCA
B16: chr17:65336665:65336666:-_ENSG00000197170_ENST00000356126|hu_mus|FALSE|FALSE (ssRNA)
RNA: GGGAGUUCUACAGUCCGACGAUCACACAUGUCCUGUUUUUAUUACUAUCACGUGGCUGUCAGGUGAAUAAAAACAAAUAGUAUGAACACACUCAAGGAAAGCUGAGACACAAACCUUUCUGUCUUCAGACUGAAAAAAUGUUUCAACAGAGGAUUGAGCAUCA
B17: chr10:62229464:62229465:-_ENSMUSG00000020074_ENSMUST00000020268|mus_hu|FALSE|FALSE (ssRNA)
RNA: B12 RNA with U27C, C69U, A93U, U99C, G102A, C105U
B18: chr10:33190432:33190433:-_ENSG00000150093_ENST00000302278|hu_mus|hu_hu_hu_mus_True|68_78 (ssRNA)
RNA: GGGAGUUCUACAGUCCGACGAUCUACAUUUUCCAAACCUGCAUGUGAAUAAAACCCUGGCAAUAUUGCCCUAAAGCUACCCUACUGUGACUAAGAUGCUGCUGCUGUGAGCUUGGUGUUGCAAAAUCCGCCUGAGUAGGAUUCCAACAGAGGAUUGAGCAUCA
B19: chr8:117878989:117878990:-_ENSG00000164754_ENST00000297338|hu_hu|hu_hu_hu_mus_True|68_98 (ssRNA)
RNA: GGGAGUUCUACAGUCCGACGAUCCCAGAGGCCCUCGUUUACUGAGAACAAAAUGUGCGUAGAACAUUGUUCUGGCUUGCUAUGAAAUAAGAAGAAACCUGGAUCUCGGCGGGGAGCCGGGAGGGGUGGGUGGCCCGGGGAGGGCAACAGAGGAUUGAGCAUCA
B20: chr10:79719409:79719410:+_ENSMUSG00000020153_ENSMUST00000020361|mus_mus|FALSE|FALSE (ssRNA)
RNA: GGGAGUUCUACAGUCCGACGAUCCCAGAUCUUCAGCUUCUGUUCACGCUUGAUCUUCCGUUGCAGCUGCAAGAUGCCAUAAAGGAGUGCUUCGGCCGUGGGCGGGCAGCCUGGCACAUAGAUGUCCACUGGCACAAUGCGGUCCAACAGAGGAUUGAGCAUCA
B21: chr7:149068622:149068623:-_ENSMUSG00000025139_ENSMUST00000001950|mus_hu|mus_mus_mus_hu_False|38_48 (ssRNA)
RNA: GGGAGUUCUACAGUCCGACGAUCGUGAGGCCUCUGAGUGUGGCUUGUGGUCUGUCCUGGGUUAGAGUUGUUAAUAUCACGGAACAUACCACUUAAGGAGGUUCUGCCCCGCCUGACACCUUCAUUCCCAAUGGAGAAGAAAUCCAACAGAGGAUUGAGCAUCA
B22: chr7:54823571:54823572:-_ENSG00000132432_ENST00000352861|hu_mus|hu_hu_hu_mus_False|48_88 (ssRNA)
RNA: GGGAGUUCUACAGUCCGACGAUCUCCCAUGAUAGCAAAUCCUAUAGCUGUUGCCAUGGCAAUCUUCUGGAAUUCUUUUCUGUCGGGUUUAGUGCAUCUUUUAACCAGCCGAAUUGAGUCCUUUACAAACUGCCGGCUGGGCUCCAACAGAGGAUUGAGCAUCA

Target: T1, UNK ZnF1-3
Test: nsRBNS (natural sequence RNA bind-n-seq); RBNS binding buffer (assumed for nsRBNS): 25 mM Tris pH 7.5, 150 mM KCl, 3 mM MgCl2, 0.01% Triton X-100, 500 ug/ml BSA, 20 U/ml SUPERase-In, 4 C; UNK is unkempt and MSI1 is Musashi-1; names of the RNAs are library labels; protein concentration not given here; high values mean tight binding

| Binder | binding signal |
| --- | --- |
| B1 | 0.655 enrichment R |
| B2 | 0.51 enrichment R |
| B3 | 1.34 enrichment R |
| B4 | 0.762 enrichment R |
| B5 | 0.888 enrichment R |
| B6 | 0.945 enrichment R |
| B7 | 5.9 enrichment R |
| B8 | 5.06 enrichment R |
| B9 | 2.28 enrichment R |
| B10 | 5.07 enrichment R |
| B11 | 0.913 enrichment R |
| B12 | 3.38 enrichment R |
| B13 | 0.797 enrichment R |
| B14 | 1.31 enrichment R |
| B15 | 1.97 enrichment R |
| B16 | 1.19 enrichment R |
| B17 | 6.32 enrichment R |
| B18 | 1.15 enrichment R |
| B19 | 2.44 enrichment R |
| B20 | 0.695 enrichment R |
| B21 | 0.716 enrichment R |
| B22 | 0.587 enrichment R |
